# CYP2C9 activ: CYP2C9 (human) activation. P11712. recombinant CYP2C9, luciferin-H conversion, luminescence; stronger effect = higher value; factor 1 = untreated enzyme, 0 = blocked. activation factor at 5 µM. hit rate 1.4% among 96,000;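 active = activation factor of 2 or more for CYP2C9 at a 5 µM dose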;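 also: 0 = sulfaphenazole-blocked wells and 1 = vehicle-only wells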
# Target sequence (P11712 whole entry, looked up): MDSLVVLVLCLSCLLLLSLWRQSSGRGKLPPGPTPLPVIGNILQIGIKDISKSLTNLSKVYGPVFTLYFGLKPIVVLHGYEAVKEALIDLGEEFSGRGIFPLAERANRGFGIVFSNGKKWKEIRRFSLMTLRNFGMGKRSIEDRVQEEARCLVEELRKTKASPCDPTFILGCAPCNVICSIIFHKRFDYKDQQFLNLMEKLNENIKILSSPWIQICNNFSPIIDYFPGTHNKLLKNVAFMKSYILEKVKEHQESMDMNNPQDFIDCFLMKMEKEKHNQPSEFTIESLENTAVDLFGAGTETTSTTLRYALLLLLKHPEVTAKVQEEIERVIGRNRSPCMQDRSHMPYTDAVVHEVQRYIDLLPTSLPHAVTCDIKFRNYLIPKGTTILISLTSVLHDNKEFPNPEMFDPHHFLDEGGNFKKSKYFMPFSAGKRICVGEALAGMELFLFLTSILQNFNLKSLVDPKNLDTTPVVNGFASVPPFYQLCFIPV
# CYP2C19 inh: inhibitors of human CYP2C19; hit rate 21% among 96,000; CYP2C19 Supersomes, luciferin-H EGE luminescence, 30 min; P33261; AID 778; inhibition, % at 5 µM;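 active = CYP2C19 inhibition above a set limit at 5 µM in the primary screen, cut at about 50% in these data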;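 also: plate controls were negative control wells for no effect and 2.5 mM tranylcypromine positive control for full effect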
# CYP2C19 act: activators of human cytochrome P450 2C19. P33261. recombinant CYP2C19, luciferin-H EGE luminescence; stronger effect = higher value; 0 = fully inhibited enzyme, 1 = untreated enzyme. activation factor at 5 µM. 96,000 tested, under 10 active. AID 1025;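 active = activation factor of at least 2 at 5 µM in the primary screen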;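 also: 0 = wells with 2.5 mM tranylcypromine and 1 = vehicle-only wells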
# CYP2C9 inhib: inhibitors of human CYP2C9; CYP2C9 Supersomes, luciferin-H conversion, luminescence; AID 777; inhibition, % at 5 µM; hit rate 20% among 96,000;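 active = blocking of liver enzyme CYP2C9 beyond about 50% at 5 µM, limit read from the data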
# PLAP act: activators of human placental alkaline phosphatase | purified PLAP enzyme, luminescent substrate read-out; stronger effect = higher value | activation fold at 20 µM | hit rate 1.2% among 96,000; in the data active = activation fold above about 2
# Numbers without * were called inactive. A selection: hits, their analogues and other compounds. The true share with any hit is near 31%.
SMILES,CYP2C9 activ,CYP2C19 inh,CYP2C19 act,CYP2C9 inhib,PLAP act
O=c1[nH]c2ccc(S(=O)(=O)NCc3ccccn3)cc2s1,1.5,6.9,0.9,-46.0,0.9
CC(C)(C)NC(=O)CC(CC(=O)O)c1ccccc1 (stereo unspecified),1,-4.0,1,-2.5,1
CCOC(=O)C1CCCN(S(=O)(=O)c2ccc(F)c(C(=O)Nc3ccc(F)c(F)c3)c2)C1 (stereo unspecified),0.4,58.6*,0.4,60.3*,1.1
CC(=O)N1CCc2cc(S(=O)(=O)NC(C(=O)Nc3nc(C)cs3)C(C)C)ccc21 (stereo unspecified),1,1.6,1,1.5,0.9
CCCNC(=O)C1=C(C)C(=O)OC12CCC(C)CC2 (stereo unspecified),0.9,52.5*,0.5,14.9,1
OC(CCN1CCOCC1)(c1ccc(Cl)cc1)C1CCCCC1 (stereo unspecified),0.8,10.0,0.9,21.9,1.5
CCN1C(c2ccc(F)cc2)=CS/C1=C(\C#N)c1nnc2n1-c1ccccc1SC2,2.3*,29.4,0.7,-127.3,0.8
CCOCCCNC(=O)C1CCC(=O)N1CCc1ccccc1 (stereo unspecified),0.9,10.0,0.9,8.0,0.9
Cc1ccc(N2C(=O)CSC2c2cccnc2)cc1F (stereo unspecified),1.1,11.6,0.9,-6.2,1.1
CC(=O)Nc1cc(C(=O)c2ccccc2)ccc1N1CCOCC1,0.9,31.2,0.7,12.5,1.3
CCOc1ccccc1C(=O)N(CN1CCCC1=O)c1cccc(Cl)c1,0.9,5.1,0.9,13.3,1.1
CN(C)CCCOC(=O)c1cc2ccccc2o1,1,1.7,1,4.6,1
COc1ccc(CCNC(=O)Cc2ccc(OCc3ccccc3)c(OC)c2[N+](=O)[O-])cc1OCc1ccccc1,0.1,74.4*,0.3,90.5*,1.6
CCCCc1nc2ccccc2c(=O)n1NC(=O)c1c(O)c2c(n(CC(C)C)c1=O)CCCC2,0.4,15.1,0.8,60.3*,1.6
O=C(NC1CCCCC1)N(Cc1cc2cc3c(cc2[nH]c1=O)OCCO3)C1CCCCC1,0.2,46.9,0.5,75.1*,1.7
Cc1ccc(N(C(=O)C2CCC(=O)N2)C2(C(=O)NC3CCCC3)CCCCC2)cc1 (stereo unspecified),0.8,4.5,1,22.0,1.4
Cc1cc2cc(CNC(=O)c3ccc(S(=O)(=O)N4CCCC4)cc3)ccc2n1C,0.2,4.5,1,81.6*,1.2
Cc1cccc(C)c1OC(=O)CSc1nnc(-c2ccccc2O)o1,0.3,75.4*,0.2,67.3*,1.1
Cc1ccc(S(=O)(=O)N2CCN(C(=O)c3c(C)nn(-c4ccccc4)c3Cl)CC2)cc1,0.5,16.7,0.8,50.1*,1.1
COc1cc2c(cc1OC)CN(C(=O)C1(c3ccccc3)CC1)CC2,0.5,36.8,0.6,53.8*,1.2
Cc1c(C(=O)NCCCN2CCCC2=O)oc2ccccc12,1,-5.3,1.1,-1.6,0.9
COc1cccc(S(=O)(=O)Nc2ccc(C(=O)N3CCOCC3)cc2)c1,0.8,19.9,0.8,20.1,1.1
COC(=O)CCC(=O)Nc1ccc(Cl)c(Cl)c1,1,28.0,0.7,2.3,0.9
COc1ccc(S(=O)(=O)Nc2cc3c4c(oc3c3ccccc23)CCCC4=O)cc1,0.2,45.5,0.5,82.5*,1.2
COc1nc2ccccc2c(=O)n1OCC(C)C,0.8,82.4*,0.2,19.1,0.9
SMILES,CYP2C9 activ,CYP2C19 inh,CYP2C19 act,CYP2C9 inhib,PLAP act
Cn1cc(S(=O)(=O)CC(=O)N2CCCc3ccccc32)c2ccccc21,1.9,83.5*,0.2,-88.4,1.6
COC(=O)CN(n1cnnc1)S(=O)(=O)c1ccccc1,1.2,-0.3,1,-21.9,1
CCOc1ccccc1NC=C1C(=O)OC(C)(C)OC1=O,2*,17.0,0.8,-97.3,1.1
CCn1cc(C(=O)Nc2ccc(OC)c(OC)c2)c2cc(OC)c(OC)cc2c1=O,0.9,1.5,1,9.2,1.8
CCOC(NC(=O)c1ccccc1)C(NC(=O)c1ccccc1)OCC (stereo unspecified),0.8,53.0*,0.5,16.0,1
COC(=O)C1=C(C)N(CC2CCCO2)C(=O)C1 (stereo unspecified),0.8,16.7,0.8,24.5,0.9
COc1ccc(CN2C(=O)CN=C2Nc2cc(C)ccc2C)cc1,0.4,26.5,0.7,57.4*,1
CS(=O)(=O)N(CC(=O)NCC1CCCO1)c1ccc(F)c(Cl)c1 (stereo unspecified),1,60.0*,0.4,3.6,1
CCOc1ccc(-c2cnc(SCC(N)=O)nc2N)cc1,1,-5.9,1.1,-3.0,0.9
Cc1ccc(C2Oc3ccccc3C3=C2C(c2cccs2)n2ncnc2N3)cc1 (stereo unspecified),0.5,16.6,0.8,49.9,1
CCOc1ccc(-c2nnc3ccc(SCc4ccc(C(=O)OC)o4)nn23)cc1,0.1,64.7*,0.4,85.1*,1.4
COc1ccccc1NC(=O)C(C)N1CCN(C/C=C/c2ccccc2)CC1 (stereo unspecified),0.6,60.0*,0.4,36.8,1.6
COc1ccc(NC(=O)CCCC(=O)OCC(F)(F)C(F)F)cc1,0.9,41.4,0.6,9.4,0.9
CN(C1CCCCC1)S(=O)(=O)c1ccc(NC(=O)c2ccc(Br)o2)cc1,0,93.7*,0.1,98.4*,1.3
Cc1ccc(N2CCN(c3ccc(C)cc3)C2c2cccnc2)cc1,0.7,76.5*,0.2,34.5,1.2
CCn1c(SCC(=O)Nc2cc(C)on2)nnc1-c1ccc(S(=O)(=O)N2CCN(C)CC2)cc1,0.9,-23.6,1.2,12.7,2*
CCCc1cc(C(=O)N/N=C/c2ccc(CC)s2)c2ccccc2n1,0.3,-5.8,1.1,65.0*,0.9
CCN(CC)CC(=O)Nc1ccc2c(c1)N(C(=O)CN(CC)CC)c1ccccc1CC2,0.3,12.1,0.9,70.2*,1.8
O=C(NCc1cccs1)c1cnc2sccn2c1=O,1,1.1,1,2.1,1
O=C(Nc1ccn(Cc2ccc(Cl)cc2)n1)c1ccc2c(c1)OCO2,0.1,90.9*,0.1,92.5*,0.8
Cc1nnc(SCC(C)C)[nH]c1=O,0.8,9.2,0.9,20.2,0.9
O=C(c1ccccc1)c1coc2ccc(O)c(Cl)c12,0.4,90.3*,0.1,64.2*,1.2
COc1ccc(CN(C2CCCC2)S(=O)(=O)c2ccc(-n3cnnn3)c(OC)c2)cc1OC,0.5,46.2,0.5,46.0,1.5
Cn1c(Cc2ccccc2)nnc1SCC(=O)c1ccc(Br)s1,0.3,75.3*,0.2,69.6*,0.9
C/C=C/C=[N+](\[O-])C(C)/C(=N/O)c1ccc(F)cc1 (stereo unspecified),1,-0.9,1,-0.8,1.2
Cc1nn(C(C)(C)C)c(OC(=O)c2ccc(Br)o2)c1Sc1ccccc1,0.9,73.8*,0.3,12.4,1.4
COC(=O)CN(c1ccccc1C)S(C)(=O)=O,1.1,3.4,1,-6.1,1

# Screening results from PubChem BioAssay.
